Screening data: PubChem BioAssay, National Center for Advancing Translational Sciences (NCATS)
An excerpt weighted towards active compounds, which were near 5.9% of everything screened.
RORgamma inh = qHTS for inhibitors of ROR gamma transcriptional activity; Drosophila S2 Gal4-RORgamma UAS-luciferase reporter, 20 h; Potency, µM (top dose mostly 53.6 µM), actives largely listed as inhibitors; 310,000 tested, 5.4% active; also: nearly all actives have a fitted effect of over 60% in size
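Compounds are pin-transferred onto Drosophila Schneider cells expressing a copper-inducible Gal4–ROR gamma transactivation domain fusion. After 1 hr, copper sulfate is added to 700 uM final; luciferase is read 20 hr later.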
FBPA coupling cs = qHTS Assay for Inhibitors of Fructose-1,6-bisphosphate Aldolase from Giardia Lamblia: Coupling assay counterscreen | coupling enzyme system counterscreen, AmpLite Red fluorescence | activity change, negative = inhibition, % at 58.2 µM, hits read low | 290,000 tested, 0.67% active | AID 2472, 2010; in the data active = activity change below about -30%
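Coupling enzymes only (glyceraldehyde-3-phosphate) + compound, at 57.5 uM final, 10 min RT; add substrate/coupling/AmpLite Red mix, 20 min RT; fluorescence ex 525/em 598 nm. Actives flag coupling-system interference.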
TrxR1 substrate = qHTS Assay for Substrates of Mammalian Selenoprotein Thioredoxin Reductase 1 (TrxR1): qHTS; Thioredoxin reductase 1, cytoplasmic (Rattus norvegicus), O89049; 390,000 tested, 0.01% active; AID 588456, 2011; purified TrxR1 substrate turnover, NADPH consumption readout; Potency, µM (series often up to 114 µM); also: nearly all actives have a fitted effect of over 50% in size
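Rat TrxR1, dispensed at 90 nM, was prereduced with 400 uM NADPH (final) for 5 min at ~22 deg C, then incubated with compound 15 min before 400 uM selenite. A first-read NADPH fluorescence drop versus no-compound background flagged substrates.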
Gal4-VP16 FLuc = VP16 counterscreen qHTS for inhibitors of ROR gamma transcriptional activity. Potency, µM (titrated, usually from 53.6 µM), usual class: inhibitors. 310,000 tested, 3.5% active. Drosophila S2 Gal4-VP16 UAS-luciferase, luminescence, 20 h;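 also: Gal4-VP16 expression switched on by copper sulfate through the metallothionein promoter; nearly all actives have a fitted effect of over 50% in size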
GALK inhibitor = qHTS Assay for Inhibitors of Human Galactokinase (GALK). P51570. Purified GALK, Kinase-Glo residual ATP luminescence. Potency, µM (titrated, usually from 57.5 µM), hits mostly inhibitors. 270,000 tested, 0.007% active. AID 1868, 2009
Target sequence (P51570 whole entry, looked up): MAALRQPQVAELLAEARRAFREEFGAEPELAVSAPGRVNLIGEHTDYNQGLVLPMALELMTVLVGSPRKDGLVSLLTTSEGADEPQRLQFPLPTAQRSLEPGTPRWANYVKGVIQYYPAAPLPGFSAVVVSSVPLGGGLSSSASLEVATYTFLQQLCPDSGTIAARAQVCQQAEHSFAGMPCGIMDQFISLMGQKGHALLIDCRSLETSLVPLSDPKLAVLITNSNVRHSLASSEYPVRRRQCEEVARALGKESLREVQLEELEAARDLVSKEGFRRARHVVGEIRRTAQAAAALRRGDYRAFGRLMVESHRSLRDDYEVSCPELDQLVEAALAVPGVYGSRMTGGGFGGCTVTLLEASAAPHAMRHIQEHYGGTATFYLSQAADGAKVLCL
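Human GALK (5 nM) with 35 uM ATP and 100 uM galactose in 20 mM HEPES pH 8.0, 5 mM MgCl2, 60 mM NaCl, 1 mM DTT, 0.01% BSA. After 1 h at room temperature, leftover ATP was read by Kinase-Glo Plus luminescence.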
rTrxR1 inhibitor = qHTS Assay for Inhibitors of Mammalian Selenoprotein Thioredoxin Reductase 1 (TrxR1): qHTS; Thioredoxin reductase 1, cytoplasmic (Rattus norvegicus), O89049; recombinant rTrxR1, NADPH fluorescence consumption, selenite substrate; Potency, µM (series often up to 114 µM), usual class: inhibitors; 390,000 tested, 1% active; AID 588453, 2011; also: nearly all actives have a fitted effect of over 65% in size
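Rat TrxR1 (90 nM in the dispensed reagent) was pre-reduced with 400 uM NADPH for 5 min at room temperature, then incubated with compound for 15 min. After 400 uM selenite was added, NADPH fluorescence (Ex 340/Em 450 nm) was followed for 8 min.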
Hits are given with their value; 0 = inactive; ? = inconclusive; - = no result given; [ ] = dose if it differs, or a comment. Unless noted, calls follow the shape of the dose curve; as a rule, active = well fitted curve in the direction sought with a large enough effect; inconclusive = small, poorly fitted or top-dose-only effect, or another doubt; inactive = no such curve, though single readings can be large; an effect the other way counts as inactive or inconclusive.

SMILES	RORgamma inh	FBPA coupling cs	TrxR1 substrate	Gal4-VP16 FLuc	GALK inhibitor	rTrxR1 inhibitor
O=C(O)C1NCCc2ccccc21 (configuration not stated)	0	0	0	0	0	0
COCC(=O)OCC(=O)c1cc(C)n(-c2ccc(Br)cc2)c1C	0	0	0	0	0	0
Cn1nccc1C(=O)NCc1ccc2c(c1)CCN2C(=O)c1ccc(Cl)cc1	-	-	0	-	-	0
O=C(C1=C(O)C(=O)N(CCN2CCOCC2)C1c1ccc(Br)cc1)c1cc2ccccc2o1 (configuration not stated)	0	-	0	0	0	0
O=C(COc1ccc([N+](=O)[O-])cc1)NNC(=S)NC(=O)c1ccc(Br)cc1	3.2µM	0	0	?	0	?
O=C1Nc2cc(S(=O)(=O)N3CCCC3)ccc2N2CCCC12 (configuration not stated)	0	0	0	0	0	50µM
O=C(Nc1cccnc1)c1cc(-c2cc(Cl)ccc2O)n[nH]1	0	0	0	0	0	0
O=C(COc1ccc(S(=O)(=O)N2CCOCC2)cc1)NCc1ccccc1	0	-	0	0	0	0
OC(c1ccc2ccccc2n1)c1c(Cl)cccc1Cl (configuration not stated)	-	-	0	-	-	0
CCOc1ccc(CCNC(=O)/C=C/c2ccco2)cc1OCC	0	-	0	0	0	20µM
Cc1cc(/C=N/NC(=O)c2ccncc2)c(C)n1-c1ccccc1	10µM	0	0	?	0	0
COc1ccc(CNC(=O)COC(=O)CO/N=C(\C)c2ccc3c(c2)OCO3)cc1	-	-	0	-	-	0
CCOc1ccccc1NC(=O)CN1C(=O)CC(c2ccc(OC)c(OC)c2)Sc2ccccc21 (configuration not stated)	-	-	0	-	-	0
COc1c(O)ccc(/C=N/NC(=O)c2ccc3c(c2)OCCO3)c1[N+](=O)[O-]	1.1µM	0	0	1.6µM	0	0
N=C1/C(=C\c2ccc(OC(=O)c3ccccc3)cc2)C(=O)N=C2SC(N3CCOCC3)=NN12	?	0	0	?	-	0
COC(=O)c1sc2cc(=O)n(-c3cccc(C(F)(F)F)c3)nc2c1O	0	0	0	0	0	0
COc1ccc2c(c1)OCC1=C2CCC2(C)C(=O)CC=C12 (configuration not stated)	?	-34.0	-	0	0	-
COC(=O)c1nn(-c2ccc(OC)cc2)c(=O)c2c(N)sc(C)c12	0	-52	0	0	-	0
Cc1cc(NC(=O)c2cc(C(C)(C)C)oc2C)no1	13µM	0	0	0	-	?
Cc1c(C(=O)N/N=C/C(C)C)[nH]c2c([N+](=O)[O-])cccc12	2.2µM	0	0	0	0	0
COc1ccc2c(c1)c1ccc3c(c1n2C)C(=O)C=CC3=O	22µM	0	0	13µM	0	?
CCN(C(=O)COC(=O)c1c2c(nc3ccccc13)/C(=C/c1ccccc1)CC(C)C2)C1CCS(=O)(=O)C1 (configuration not stated)	0	0	0	0	0	0
CCCCCCCCC(=O)NNC(=O)c1c(O)c2ccccc2n(CC)c1=O	0	0	0	0	0	0
Cc1cc(=O)[nH]c(SCC(=O)Nc2ccc(S(N)(=O)=O)cc2)n1	0	0	0	0	0	0
CN(C)c1ccc(C(C[N+](=O)[O-])c2c(N)n(C)c(=O)n(C)c2=O)c(F)c1C#N (configuration not stated)	6.3µM	0	0	11µM	-	0
SMILES	RORgamma inh	FBPA coupling cs	TrxR1 substrate	Gal4-VP16 FLuc	GALK inhibitor	rTrxR1 inhibitor
O=C(c1cc(COc2ccc(F)cc2F)on1)N1CCN(C(=O)c2ccco2)CC1	?	-	0	0	0	50µM
Cc1c(CCO)c(=O)[nH]n1S(=O)(=O)c1ccccc1	0	0	0	0	0	0
O=C1OC(c2ccc(F)cc2)=C/C1=C\c1ccc(O)cc1	6.3µM	0	0	?	0	?
COC(=O)/C=C/c1ccc2c(c1)OCO2	0	0	0	0	0	0
CCCOc1ccc(N2C(=O)CC(SCCN)C2=O)cc1 (configuration not stated)	0[0.365 µM]	0	0	-	0	79µM
Cc1ccc(O)c(N=CC2=C(O)c3ccccc3C2=O)c1	4µM	0	0	7.1µM	0	0
CC1CC2=C(NC(=S)NC2c2ccccc2F)/C(=C/c2ccccc2F)C1 (configuration not stated)	2.8µM	0	0	6.3µM	0	0
COCC(=O)N(CCc1ccc(OC)c(OC)c1)Cc1nc2ccccc2c(=O)[nH]1	0	0	0	0	0	0
COc1ccc(/C=C/C(=O)c2cccs2)c(OC)c1	13µM	0	-	35µM	-	-
CC(=O)N/N=C(\C)c1ccc2c(c1)OCCO2	0	0	0	0	0	0
CCCc1cc(=O)[nH]c(SCC(=O)N(C)CC(=O)Nc2ccccc2CC)n1	0	0	0	0	0	0
Cc1ccc(O)c(-c2cc(-c3ccccc3[N+](=O)[O-])[nH]n2)c1	?	0	0	?	0	0
S=C(NCC1CCCO1)NC1CCCCC1 (configuration not stated)	?	0	0	?	0	0
CC(C)(C)NCC(O)COc1nsnc1N1CCOCC1 (configuration not stated)	-	-	-	-	-	0
COc1ccc(N2CCN(C(=S)Nc3ccccc3)CC2)cc1	13µM	0	0	?	0	0
CCOC(=O)C1CCCN(CCC(=O)Nc2cc(C)ccc2C)C1 (configuration not stated)	0	0	0	0	0	0
CC(=O)C[C@H](O)CC(=O)[C@H]1OC(=O)CCCCCCc2ccccc21	-	-	0	-	-	0
Cc1ccccc1C(=O)NC(C(=O)Nc1nc2c(s1)CCCC2)C(C)C (configuration not stated)	?	0	0	20µM	0	0
O=C(Cc1cccs1)N/N=C/C=C/c1ccccc1	0	0	0	0	0	0
Cc1cccc(C)c1-n1c(C)cc(/C=N/NC(=O)CSc2ncccn2)c1C	?	0	0	16µM	0	0
C/C(=N\OC(=O)c1ccc(C)cc1)c1c(C)nc2cc(C)ccn12	0	0	0	0	0	28µM
COc1ccc(N2CCN(Cc3nc4c(c(=O)[nH]c(=O)n4C)n3Cc3cccc(Cl)c3)CC2)cc1	0	0	0	0	0	0
C[C@@H]1NC(=O)c2cc([N+](=O)[O-])cc(I)c2NCCCC[C@@H](C(N)=O)NC(=O)[C@H](CC(N)=O)NC1=O	0	0	0	0	-	?
O=C(NC(=S)Nc1nc2c(s1)CCCC2)c1ccccc1	0.56µM	0	0	0.63µM	0	0
CC1S/C(=N/N=C/c2cccs2)NC1=O (configuration not stated)	2.2µM	0	?	7.1µM	0	0
Cc1ccc(C(=O)Oc2ccccc2N2C(=O)C3CCC(C)CC3C2=O)cc1 (configuration not stated)	0	0	0	0	0	0
